Screens from PubChem.
A selection: hits, their analogues and other compounds. The true share with any hit is near 9.4%.
SMN2 splice enh = enhancers of SMN2 splice variant expression. HEK293 SMN2-luciferase splicing reporter, luminescence, 30-36 h. Potency, µM (highest dose often 46.1 µM), for inactives: at the top dose activity change, positive = activation, hits mostly activators. 2.8% of 210,000 active; also: % of control where 0% means no effect; nearly all actives have a fitted effect of over 55% in size
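qHTS luciferase splicing reporter: luminescence rises when SMN2 exon 7 is included in transfected HEK293 cells. Compound exposure lasted 30-36 h at 37C, with 4.5 mM final sodium butyrate as control, followed by a ONE-Glo read.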
ELG1 genotoxic = inducers of genotoxicity in HEK293T ELG1-luciferase cells | HEK293T ELG1-luciferase reporter, luminescence, 16 h | AID 504466 | 1.3% of 330,000 active | Potency, µM (series often up to 46 µM), for inactives: top-dose activity change, positive = activation, actives largely listed as activators; also: % of control where 0% means no effect; nearly all actives have a fitted effect of over 60% in size
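Reporter readout depends on ELG1 protein level, which increases with genetic stress. After 16 hr compound exposure at 37 °C, luciferase activity was quantified using ONE-Glo.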
Rab9 promoter act = activators of Rab9 promoter; 2.8% of 320,000 active; Potency, µM (series often up to 9.22 µM), for inactives: at the top dose activation, negative = inhibition, actives largely listed as activators; Huh7 Rab9 promoter-luciferase reporter, luminescence, 24 h; also: % of control where 0% means no effect; nearly all actives have a fitted effect of over 60% in size
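Promoter activation is measured as luciferase luminescence in Huh7 cells stably transfected with a Rab9 promoter–luciferase construct, following 24 h compound exposure at 37 °C and 10 min reagent incubation at ambient temperature.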
FLuc modulator = counter-screen for miR-21 project: firefly luciferase inhibitors or activators; 6.9% of 360,000 active; purified FLuc, Km substrates, luminescence inhibition; AID 588342; Potency, µM (titrated, usually from 57.5 µM), for the others: at the highest dose activity change, negative = inhibition, actives largely listed as inhibitors;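 also: plate controls were vehicle for no effect and reference inhibitor for full effect; nearly all actives have a fitted effect of over 55% in size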
Target sequence (P08659 whole entry, looked up): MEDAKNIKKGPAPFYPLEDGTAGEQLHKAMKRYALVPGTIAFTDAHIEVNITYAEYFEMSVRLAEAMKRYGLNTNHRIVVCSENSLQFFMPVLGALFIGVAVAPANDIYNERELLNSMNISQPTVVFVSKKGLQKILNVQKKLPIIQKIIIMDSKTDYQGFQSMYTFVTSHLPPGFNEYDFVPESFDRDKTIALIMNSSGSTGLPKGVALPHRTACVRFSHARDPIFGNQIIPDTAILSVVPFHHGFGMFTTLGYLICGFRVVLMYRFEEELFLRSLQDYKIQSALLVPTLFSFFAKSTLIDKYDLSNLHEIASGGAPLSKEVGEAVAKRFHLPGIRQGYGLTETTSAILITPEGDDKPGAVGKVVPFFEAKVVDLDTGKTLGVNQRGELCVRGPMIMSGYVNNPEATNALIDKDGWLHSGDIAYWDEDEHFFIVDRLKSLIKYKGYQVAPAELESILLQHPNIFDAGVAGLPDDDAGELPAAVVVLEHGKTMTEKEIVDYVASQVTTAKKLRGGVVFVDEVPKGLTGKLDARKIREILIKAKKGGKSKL
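Purified P. pyralis luciferase, 10 nM final, with Km-level 10 uM D-luciferin and 10 uM ATP in 50 mM Tris acetate pH 7.5, 10 mM Mg acetate, 0.01% Tween-20, 0.05% BSA; 6-point qHTS titration about 60 µM downward; luminescence read.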
NPC1 promoter act = activates the NPC1 promoter | Huh7 NPC1 promoter luciferase reporter, 24 h | Potency, µM (highest dose often 9.22 µM), inactives show at the top dose activation, most hits filed as activators | 2.4% of 320,000 active | AID 485313; also: % of control where 0% means no effect; nearly all actives have a fitted effect of over 60% in size
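Huh7 cells stably carrying NPC1 promoter–luciferase, plated in Opti-MEM with 10% FBS for 2 h, were exposed to compound in DMSO for 24 h at 37 °C; luciferase reagent was added for 10 min and luminescence read.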
ELG1 DNA repair = ELG1-dependent DNA repair inhibition | HEK293T ELG1-luciferase reporter, luminescence, 16 h; DNA damage induced by 5-fluorouridine | Potency, µM (doses to about 46.1 µM), for the others: at the highest dose activity change, negative = inhibition, usual class: inhibitors | 2.3% of 330,000 active | AID 504467; also: % is scaled to controls: 0 for no effect and ±100 for the full control effect; nearly all actives have a fitted effect of over 55% in size
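HEK293T cells expressing luciferase-tagged ELG1 (2,000/well) received 5-Fluorouridine plus compound or DMSO for 16 hr at 37 °C. Luciferase was read by ONE-Glo luminescence after 30 min at room temperature.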
An asterisk follows results filed as active; ? = inconclusive; . = no result shown; [ ] = dose if it differs, or a comment. Calls follow the shape of the dose curve; as a rule, active = well fitted curve in the direction sought with a large enough effect; inconclusive = small, poorly fitted or top-dose-only effect, or another doubt; inactive = no such curve, though single readings can be large; an effect the other way counts as inactive or inconclusive. Potency is read from the fitted curve at half-maximal effect.

SMILES | SMN2 splice enh | ELG1 genotoxic | Rab9 promoter act | FLuc modulator | NPC1 promoter act | ELG1 DNA repair
Cn1c(C(=O)NCc2cccc(F)c2)cc2cc(S(=O)(=O)N3CCCCC3)ccc21 | . | . | . | 1.3% | . | .
Nc1cccc2c1C(=O)N(C(=O)/C=C/c1ccc(F)cc1)C2=O | -3.1% | 12.2% | -10.7% | 10.7µM* | -5.0% | ?
O=C(N/N=C/c1ccncc1)c1cccc(N/N=C/c2ccncc2)c1 | ? | -2.0% | ? | 10.7µM* | 3.55µM* | 9.3%
Cc1ccc(OCC(=O)Nc2ccc(C)c(S(=O)(=O)N3CCCCCC3)c2)c([N+](=O)[O-])n1 | -19.6% | -12.5% | -4.8% | -11.6% | -7.5% | 16.4µM*
O=[N+]([O-])c1ccc(N/N=C/c2ccccc2O)cc1 | . | ? | 19.7% | 15.1µM* | -7.4% | ?
COc1cc(/C=N/NC(=O)c2ccoc2C)ccc1O | ? | 12.4% | 16.0% | 13.5µM* | 9.1% | ?
Cc1ccc(NC(=O)CN(C)S(=O)(=O)c2ccc3c(c2)CCC(=O)N3)c(C)c1 | -14.7% | . | . | 5.5% | . | .
O=C(O)c1ccc2c(c1)C(=O)N([C@H](Cc1ccc(-c3ccccc3)cc1)C(=O)O)C2=O | . | . | -0.3% | -5.8% | -1.8% | .
Fc1ccc(-n2nnc(-c3ccnc4ccccc34)n2)cc1 | . | ? | 3.98µM* | 2.13µM* | 25.4% | ?
CSc1ccccc1NC(=O)C1=CC(c2ccc3c(c2)OCO3)=NS(=O)(=O)N1C | . | . | . | -1.1% | . | .
Cc1cccc(N2CCN(C(=O)C3CCCN(S(=O)(=O)c4cnc[nH]4)C3)CC2C)c1 (stereo not drawn) | -5.3% | -6.9% | -3.5% | 3.6% | 0.0% | 23.1µM*
COc1ccc(OCC(=O)Nc2ccc(C(=O)Nc3ccccc3C(=O)O)cc2)cc1 | . | 4.1% | 18.1% | ? | 20.8% | ?
O=C(Nc1cccnc1)c1ccc(Cl)c(S(=O)(=O)N2CCCCC2)c1 | . | -0.7% | -2.7% | 1.6% | 0.0% | ?
Cc1ccsc1/C=N/NC(=O)CNC(=O)c1ccccc1 | . | 1.4%[9.26 µM] | 4.4% | -9.7% | -1.7% | 18.5%
Cc1ccccc1Nc1c(-c2cccnc2)nc2ccc(Br)cn12 | -28.6% | -20.4% | -6.5% | -1.4% | 0.1% | 7.2%
CC(C)(C)SCCNC(=O)/C=C/c1ccccc1 | . | ? | ? | 19µM* | ? | ?
COc1cc(/C=N/Nc2nc(=O)[nH]nc2C)ccc1O | . | 4.1% | -0.9% | ? | -4.6% | -20.1%
COc1ccc(NC(=O)CNC(=O)Cn2c(C)cc3ccccc3c2=O)cc1OC | -57.8% | -13.7% | 0.8% | 2.5% | -7.4% | 8.2µM*
COc1ccc(CN2CCN(C(=O)CCC(=O)Nc3nnc(C4CCCCC4)s3)CC2)cc1F | . | -7.5% | -24.3% | -8.0% | -20.1% | 5.8µM*
Cc1ccnc(Nc2nc(-c3c(C)nc4sccn34)cs2)c1 | -70.9% | -6.0% | -3.7% | 8.49µM* | 11.2% | 25.9µM*
Cc1cc(NC(=O)c2cc(-c3ccncc3)nc3c(C)cccc23)no1 | 1.4% | -2.2% | -19.7% | 1.9% | -15.4% | 9.2µM*
Fc1ccc(Cn2ccc(-c3cnc(-c4ccccc4)s3)n2)cc1 | -27.5% | ? | 3.16µM* | 10.7µM* | ? | ?
Cc1ccc(-c2csc(NC(=O)CN3C(=O)CCC3=O)n2)cc1 | 9.1% | 4.4% | -22.5% | -0.7% | -1.8% | 15.8%
COc1ccc(NC(=O)c2ccc(C(=O)c3ccccc3)o2)cc1 | -14.4% | -3.1% | ? | ? | 16.0% | 17.5%
COc1ccc(Nc2nc(N3CCCC3)c3ccccc3n2)cc1 | -25.9% | -12.1% | -14.3% | ? | -8.5% | 9.2µM*
SMILES | SMN2 splice enh | ELG1 genotoxic | Rab9 promoter act | FLuc modulator | NPC1 promoter act | ELG1 DNA repair
COc1ccc(-c2cc(C(=O)NCCc3ccc(OC)c(OC)c3)c3ccccc3n2)cc1 | 3.0% | . | . | 6.75µM* | . | .
Cc1ccc(/C=C2\SC(N)=NC2=O)s1 | ? | 2.7% | 9.8% | ? | 8.0% | 10.9%
CCc1ccc(S(=O)(=O)Nc2ccc3c(c2)n(C)c(=O)c(=O)n3C)cc1 | . | . | . | -6.7% | . | .
O=C(NCc1ccccc1)c1cc(-c2cccs2)on1 | 6.3% | 14.7% | ? | ? | ? | ?
COc1cccc(CN2CCN(C(=O)c3ccc(-c4ccccc4)cc3)CC2)c1OC | -9.3% | -8.6% | -8.2% | -13.2% | -4.7% | 18.3µM*
COc1ccc(NC(=O)c2ccccc2NC(=O)c2ccco2)c(OC)c1 | -7.8% | -6.9% | 2.9% | 19µM* | 8.0% | ?
COc1ccc(/C=N/n2cncn2)cc1Cn1nc(C)c([N+](=O)[O-])c1C | . | -1.7% | -7.2% | 0.5% | -0.8% | ?
O=C(N/N=C/c1ccccn1)c1cccc([N+](=O)[O-])c1 | 10.5% | ? | 3.8% | -17.0% | -5.1% | ?
c1ccc(C2=Nn3c(nnc3-c3ccncc3)SC2)cc1 | -5.0% | -14.2% | -3.9% | 0.1% | 1.9% | 8.2µM*
COc1ccc(-n2nc(C(=O)NCC(=O)Nc3cc(OC)c(OC)c(OC)c3)c3ccccc3c2=O)cc1OC | . | -9.4% | -2.0% | -1.2% | -5.4% | 2.31µM*
CC(=O)Nc1ccc(S(=O)(=O)NC2=C(N3CCN(C)CC3)C(=O)c3ccccc3C2=O)cc1 | . | -12.7% | 2.8% | ? | 2.7% | 18.3µM*
O=C1OC(c2ccccc2)=C/C1=C/c1cccs1 | 6.5% | 1.6% | 3.3% | 0.675µM* | 3.0% | 6.6%
CCN(CC)S(=O)(=O)c1ccc(/C=C/C(=O)Nc2cccc(F)c2)cc1 | -25.2% | -16.7% | -2.5% | ? | -1.2% | 13µM*
CCC(C)(C)NC(=O)CN(Cc1ccco1)C(=O)CCC(=O)Nc1nccs1 | . | -1.8% | -0.4% | 0.1% | -1.9% | -13.6%
